According to PubChem BioAssay:
Activity calls are given as the source filed them.

Columns and labels:
[1] = optical density shifts of acrAB sulA E. coli – strain DRC41, OD650, 48 h, E. coli filamentation inducer project, primary screen (AID 1152); settings: higher = more signal, called active from +8 up or from −8 down;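 note: E. coli MC1000 strain DRC41 lacking acrAB efflux pump and sulA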
[2] = probe aLefty1 binding on compound microarray – biochemical, small-molecule microarray, 635/667 nm fluorescence, primary screen (AID 1153); settings: higher = more signal;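 note: score merges spot fluorescence with signal-to-noise ratio from the scanned slide images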
[3] = plasmodial surface anion channel blockers, osmotic lysis – cell-based, P. falciparum Indochina, OD700, 1 h, primary screen (AID 1154); settings: P. falciparum Indochina infected RBC osmotic lysis, higher = more signal, called active from +8 up or from −8 down
[4] = plasmodial surface anion channel blockers, osmotic lysis – cell-based, P. falciparum Indochina, OD700, 2 h, primary screen (AID 1155);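 note: lysis reports solute entry through the parasite surface anion channel PSAC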; settings: P. falciparum Indochina infected erythrocytes, higher = more signal, called active from +8 up or from −8 down
[5] = changes in parasitized red cell lysis, either direction – P. falciparum Indochina, OD700, 3 h, PSAC antagonist project, primary screen (AID 1156); settings: P. falciparum-infected erythrocytes, osmotic lysis, higher = more signal, called active from +8 up or from −8 down
[6] = plasmodial surface anion channel blockers, osmotic lysis – cell-based, P. falciparum Indochina, OD700, 18 h, primary screen (AID 1157); settings: P. falciparum Indochina infected erythrocytes, osmotic lysis OD700, 18 h; higher = more signal, called active from +8 up or from −8 down
[7] = S6 kinase pathway phospho-S6 level changes – cell-based, A549, cytoblot, luminescence, serum-stimulated, primary screen (AID 1158); settings: 5 h, higher = more signal;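 note: serum-stimulated A549 lung adenocarcinoma cells; signal is phosphorylated S6 detected by cytoblot immunostaining with HRP secondary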
[8] = biological target: NADPH oxidase 2 (Homo sapiens) (UniProt P04839); experiment: compounds shifting NOX2 Amplex Red fluorescence – cell-based, HEK293-NOX2, PMA-stimulated, NOX inhibitor project, primary screen (AID 1159); settings: 45 min, higher = more signal, called active from +8 up or from −8 down; note: test concentration not given here
NADPH oxidase 2 (Homo sapiens), sequence (P04839 whole entry, looked up): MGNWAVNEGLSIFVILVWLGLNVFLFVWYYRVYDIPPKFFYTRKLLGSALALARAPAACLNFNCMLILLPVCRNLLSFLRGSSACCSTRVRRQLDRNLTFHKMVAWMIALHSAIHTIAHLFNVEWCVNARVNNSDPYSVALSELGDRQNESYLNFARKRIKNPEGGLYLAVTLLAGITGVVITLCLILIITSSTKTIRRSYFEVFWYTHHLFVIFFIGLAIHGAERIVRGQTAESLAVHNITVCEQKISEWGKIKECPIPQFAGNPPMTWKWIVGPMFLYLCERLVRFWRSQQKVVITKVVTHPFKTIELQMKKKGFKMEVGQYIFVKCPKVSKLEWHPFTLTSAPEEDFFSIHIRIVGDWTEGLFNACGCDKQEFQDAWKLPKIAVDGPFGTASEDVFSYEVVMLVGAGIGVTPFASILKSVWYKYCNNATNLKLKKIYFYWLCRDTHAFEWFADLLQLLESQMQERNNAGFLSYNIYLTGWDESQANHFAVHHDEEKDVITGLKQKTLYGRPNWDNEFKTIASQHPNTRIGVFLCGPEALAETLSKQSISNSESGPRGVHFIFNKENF

[9] = biological target: NADPH oxidase 4 (Homo sapiens) (UniProt Q9NPH5); experiment: compounds shifting NOX4 Amplex Red fluorescence – cell-based, HEK293-NOX4, tetracycline-induced, NOX inhibitor project, primary screen (AID 1160); settings: HEK293-NOX4, Amplex Red H2O2 fluorescence, 45 min; higher = more signal, called active from +8 up or from −8 down
NADPH oxidase 4 (Homo sapiens), sequence (Q9NPH5 whole entry, looked up): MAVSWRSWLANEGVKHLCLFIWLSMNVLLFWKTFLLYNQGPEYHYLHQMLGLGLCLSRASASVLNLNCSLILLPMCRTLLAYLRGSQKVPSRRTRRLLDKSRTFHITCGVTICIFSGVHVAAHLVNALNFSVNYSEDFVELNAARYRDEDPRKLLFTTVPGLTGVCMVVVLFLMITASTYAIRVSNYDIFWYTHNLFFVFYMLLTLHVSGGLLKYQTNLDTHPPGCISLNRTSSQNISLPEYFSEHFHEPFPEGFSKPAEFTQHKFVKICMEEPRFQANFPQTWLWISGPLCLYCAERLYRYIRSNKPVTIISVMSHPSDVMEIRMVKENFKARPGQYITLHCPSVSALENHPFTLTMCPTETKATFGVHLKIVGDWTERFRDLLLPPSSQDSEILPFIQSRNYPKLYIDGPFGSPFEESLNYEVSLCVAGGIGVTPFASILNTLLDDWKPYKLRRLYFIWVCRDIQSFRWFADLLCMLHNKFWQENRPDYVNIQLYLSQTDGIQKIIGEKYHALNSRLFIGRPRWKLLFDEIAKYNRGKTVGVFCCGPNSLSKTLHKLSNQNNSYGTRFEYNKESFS

[10] = biological target: NADPH oxidase 5 (Homo sapiens) (UniProt Q96PH1); experiment: compounds shifting NOX5 Amplex Red fluorescence – cell-based, HEK293-NOX5, NOX inhibitor project, primary screen (AID 1161); settings: HEK293-NOX5, ionomycin, 45 min, higher = more signal
NADPH oxidase 5 (Homo sapiens), sequence (Q96PH1 whole entry, looked up): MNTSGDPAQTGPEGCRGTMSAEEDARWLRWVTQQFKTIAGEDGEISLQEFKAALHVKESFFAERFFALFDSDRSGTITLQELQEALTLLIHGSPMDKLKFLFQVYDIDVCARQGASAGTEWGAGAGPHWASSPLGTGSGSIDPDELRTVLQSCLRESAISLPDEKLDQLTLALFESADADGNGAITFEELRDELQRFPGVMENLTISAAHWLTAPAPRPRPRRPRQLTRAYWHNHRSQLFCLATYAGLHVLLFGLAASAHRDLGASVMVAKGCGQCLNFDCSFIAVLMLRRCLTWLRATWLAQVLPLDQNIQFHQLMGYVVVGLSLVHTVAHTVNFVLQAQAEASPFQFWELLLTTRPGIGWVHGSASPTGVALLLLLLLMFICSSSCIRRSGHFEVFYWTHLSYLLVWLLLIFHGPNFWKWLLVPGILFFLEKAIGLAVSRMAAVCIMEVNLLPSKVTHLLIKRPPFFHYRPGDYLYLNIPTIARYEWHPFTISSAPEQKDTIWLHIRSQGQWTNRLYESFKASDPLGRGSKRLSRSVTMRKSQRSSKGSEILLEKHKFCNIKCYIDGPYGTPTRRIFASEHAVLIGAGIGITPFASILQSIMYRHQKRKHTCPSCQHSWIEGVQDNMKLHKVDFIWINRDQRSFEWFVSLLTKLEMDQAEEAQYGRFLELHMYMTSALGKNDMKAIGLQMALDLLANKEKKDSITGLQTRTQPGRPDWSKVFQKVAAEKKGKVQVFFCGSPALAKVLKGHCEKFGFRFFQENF

[11] = compound effects on lung adenocarcinoma cell viability – A549, calcein-AM fluorescence, 48 h, basal, profiling panel (AID 1162); settings: higher = more signal; note: test concentration not given here
[12] = compound effects on differentiated 3T3-L1 adipocyte viability – cell-based, 3T3-L1 adipocytes, calcein-AM fluorescence, 48 h, basal, profiling panel (AID 1163); settings: 3T3-L1 adipocytes viability, higher = more signal; note: test concentration not given here
[13] = compound effects on hepatocellular carcinoma cell viability – HepG2, calcein-AM fluorescence, 48 h, basal, profiling panel (AID 1164); settings: higher = more signal; note: test concentration not given here
[14] = compound effects on multiple myeloma cell viability – MM1S, calcein-AM fluorescence, 48 h, basal, profiling panel (AID 1165); settings: higher = more signal;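 note: viability of MM1S multiple myeloma cells under basal unstimulated conditions; test concentration not given here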
[15] = calcein-AM signal in unstimulated myeloma cells – cell-based, calcein-AM fluorescence, 48 h, PK04 Diversity Set, profiling panel (AID 1166); settings: RPMI8226 myeloma viability, higher = more signal;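 note: cells grown under basal conditions without added stimulus; test concentration not given here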
[16] = JC-1 mitochondrial signal, unstimulated HepG2 cells – cell-based, JC-1 fluorescence, 24 h, 100 nL compound, profiling panel (AID 1167); settings: HepG2 mitochondrial potential, higher = more signal; note: test concentration not given here
[17] = JC-1 mitochondrial signal, unstimulated adipocytes – cell-based, JC-1 fluorescence, 3T3-L1 adipocytes, 24 h, 100 nL compound, profiling panel (AID 1168); settings: JC-1 mitochondrial fluorescence, higher = more signal, called active from +8 up or from −8 down; note: test concentration not given here
[18] = JC-1 mitochondrial signal, unstimulated myeloma cells – cell-based, JC-1 fluorescence, RPMI8226, 24 h, 100 nL compound, profiling panel (AID 1169); settings: JC-1 mitochondrial potential fluorescence, higher = more signal; note: test concentration not given here
[19] = JC-1 mitochondrial signal, unstimulated MM1S myeloma – cell-based, JC-1 fluorescence, 24 h, 100 nL compound, profiling panel (AID 1170); settings: MM1S mitochondrial potential, higher = more signal; note: test concentration not given here
[20] = resazurin metabolic signal in A549 cells – cell-based, resazurin fluorescence, 24 h, PK04 Diversity Set, profiling panel (AID 1171); settings: A549 viability, higher = more signal, called active from +8 up or from −8 down; note: test concentration not given here

With `CC(C)C(CO)N1C(=O)[C@@H]2[C@H]3C(=O)OCC=C[C@H]3OC23C=CCN(C(C)(C)C)C(=O)[C@@H]13` (stereo not given in full) the z-score [1] was -0.875 (inactive), the composite z-score [2] was -0.155 and the z-score [3] was 0.897 (inactive). The z-score [4] was 0.226 (inactive), the z-score [5] was 0.697 (inactive) and the z-score [6] was 0.0863 (inactive). The z-score [7] was -0.154, the z-score [8] was 0.997 (inactive) and the z-score [9] was 0.16 (inactive). The z-score [10] was 1.92, the z-score [11] was -0.234 and the z-score [12] was -0.783. For the same compound, the z-score [13] was -0.543, the z-score [14] was 0.583 and the z-score [15] was -0.251. For the same compound, the z-score [16] was -1.16, the z-score [17] was -0.0819 (inactive) and the z-score [18] was 0.185. The z-score [19] was 0.264 and the z-score [20] was -0.166 (inactive).

For `[N-]=[N+]=NCc1ccccc1[C@@H]1OC(c2ccc(OCCCO)cc2)=N[C@]1(Cc1ccccc1)C(=O)NCCN1CCOCC1`, the z-score [1] was 0.745 (inactive), the composite z-score [2] was 0.345 and the z-score [3] was 18 (active). For the same compound, the z-score [4] was 3.55 (inactive), the z-score [5] was 1.97 (inactive) and the z-score [6] was 1.13 (inactive). The z-score [7] was -0.408, the z-score [8] was -3.16 (inactive) and the z-score [9] was 2.14 (inactive). For the same compound, the z-score [10] was 0.838, the z-score [11] was 0.239 and the z-score [12] was 1.09. For the same compound, the z-score [13] was 0.91, the z-score [14] was -0.887 and the z-score [15] was 0.185. The z-score [16] was 1.14, the z-score [17] was 0.69 (inactive) and the z-score [18] was -0.191. For the same compound, the z-score [19] was 0.424 and the z-score [20] was 1.26 (inactive).

For `COC(=O)C(CC#Cc1ccc2c(c1)[C@]1(C(=O)N2)[C@H](c2ccc(O)cc2)N2[C@H](c3ccccc3)[C@H](c3ccccc3)OC(=O)[C@H]2[C@@H]1C(=O)N1CCCCCCC1)C(=O)OC`, the z-score [1] was 1.11 (inactive), the composite z-score [2] was 1.69 and the z-score [3] was 0.53 (inactive). For the same compound, the z-score [4] was -1.11 (inactive), the z-score [5] was -0.677 (inactive) and the z-score [6] was -2.43 (inactive). For the same compound, the z-score [7] was 3.01, the z-score [8] was 0.953 (inactive) and the z-score [9] was 0.181 (inactive). It also gave a z-score [10] of 1.63, a z-score [11] of 1.58 and a z-score [12] of 0.581. It also gave a z-score [13] of 1.98, a z-score [14] of 0.362 and a z-score [15] of -2.56. The z-score [16] was 0.945, the z-score [17] was -0.174 (inactive) and the z-score [18] was -0.799. The z-score [19] was -0.158 and the z-score [20] was -0.636 (inactive).

In the case of `COc1ccc(CCNC(=O)[C@@]2(Cc3ccccc3I)c3ccccc3C(=O)N(Cc3ccccc3Cl)[C@H]2c2ccc(CO)cc2)cc1`, the z-score [1] is reported as -1.2 (inactive), the composite z-score [2] is reported as 0.893 and the z-score [3] is reported as 4.53 (inactive). For the same compound, the z-score [4] was 1.52 (inactive), the z-score [5] was 1.55 (inactive) and the z-score [6] was 0.473 (inactive). For the same compound, the z-score [7] was 0.0403, the z-score [8] was 0.898 (inactive) and the z-score [9] was 0.183 (inactive). The z-score [10] was 1.39, the z-score [11] was -0.613 and the z-score [12] was -0.073. For the same compound, the z-score [13] was -0.63, the z-score [14] was -3.36 and the z-score [15] was -1.92. The z-score [16] was 0.962, the z-score [17] was 0.119 (inactive) and the z-score [18] was -0.0808. The z-score [19] was -0.413 and the z-score [20] was 0.109 (inactive).

In the case of `CN(C)CCCCNC(=O)[C@H]1C[C@H]2C(=O)N[C@@H](CCCC[N+](C)(C)C)C(=O)N2[C@H]1c1ccc(O)cc1`, the z-score [1] is reported as 1.67 (inactive), the composite z-score [2] is reported as -0.2 and the z-score [3] is reported as 1.32 (inactive). For the same compound, the z-score [4] was -0.539 (inactive), the z-score [5] was -0.27 (inactive) and the z-score [6] was -1.63 (inactive). The z-score [7] was 0.0054, the z-score [8] was 0.622 (inactive) and the z-score [9] was 0.319 (inactive). It also gave a z-score [10] of 1.31, a z-score [11] of -0.0568 and a z-score [12] of 0.29. The z-score [13] was -0.172, the z-score [14] was -0.178 and the z-score [15] was 0.733. The z-score [16] was -0.445, the z-score [17] was -0.763 (inactive) and the z-score [18] was -0.101. The z-score [19] was -0.203 and the z-score [20] was 0.625 (inactive).

With `C[C@]1(C(=O)NCCN2CCOCC2)c2ccccc2C(=O)N(Cc2cc(F)cc(C(F)(F)F)c2)[C@H]1c1ccc(CO)cc1` the z-score [1] was 1.28 (inactive), the composite z-score [2] was 0.0892 and the z-score [3] was 5.73 (inactive). For the same compound, the z-score [4] was 0.651 (inactive), the z-score [5] was 1.24 (inactive) and the z-score [6] was 0.28 (inactive). For the same compound, the z-score [7] was 0.523, the z-score [8] was 0.51 (inactive) and the z-score [9] was 0.798 (inactive). For the same compound, the z-score [10] was -0.291, the z-score [11] was 0.13 and the z-score [12] was -0.35. The z-score [13] was 0.545, the z-score [14] was -0.89 and the z-score [15] was 0.231. For the same compound, the z-score [16] was 2.36, the z-score [17] was 0.835 (inactive) and the z-score [18] was 0.695. For the same compound, the z-score [19] was -0.714 and the z-score [20] was 0.693 (inactive).

With `CCOC(=O)C1=C[C@@H](C(C)(C)C)N(S(=O)(=O)c2ccc(C)cc2)[C@H]1c1ccccc1` the z-score [1] was -0.492 (inactive), the composite z-score [2] was 0.407 and the z-score [3] was -0.132 (inactive). The z-score [4] was 0.457 (inactive), the z-score [5] was -0.803 (inactive) and the z-score [6] was -0.0282 (inactive). The z-score [7] was -0.667, the z-score [8] was -0.707 (inactive) and the z-score [9] was -0.655 (inactive). For the same compound, the z-score [10] was -0.083, the z-score [11] was -1.42 and the z-score [12] was -0.396. The z-score [13] was -2.27, the z-score [14] was -2.95 and the z-score [15] was -3.35. The z-score [16] was 3.49, the z-score [17] was -0.243 (inactive) and the z-score [18] was -0.966. For the same compound, the z-score [19] was -0.75 and the z-score [20] was 1.62 (inactive).

With `O=C1O[C@H](c2ccccc2)[C@H](c2ccccc2)N2[C@H]1[C@@H](C(=O)N1CCCCCCC1)[C@]1(C(=O)Nc3ccc(C#CC4(O)CCCCCC4)cc31)[C@H]2c1ccccc1OCCO` the z-score [1] was -0.0659 (inactive), the composite z-score [2] was 2.87 and the z-score [3] was 0.707 (inactive). The z-score [4] was 0.216 (inactive), the z-score [5] was -0.168 (inactive) and the z-score [6] was 0.614 (inactive). The z-score [7] was 0.43, the z-score [8] was 0.643 (inactive) and the z-score [9] was 0.485 (inactive). It also gave a z-score [10] of 1.56, a z-score [11] of -0.222 and a z-score [12] of -0.107. For the same compound, the z-score [13] was 0.703, the z-score [14] was -0.0437 and the z-score [15] was -0.908. The z-score [16] was -0.175, the z-score [17] was 0.64 (inactive) and the z-score [18] was -0.74. The z-score [19] was -1.26 and the z-score [20] was -0.152 (inactive).
